Where “and” joins values, the source holds several entries; their conditions need not be identical. Identical values can stand only once.

The assay has as its target Glucose transporter (Leishmania mexicana) (UniProt O61059). Description: ST_JUDE_LEISH: Cytotoxicity at 2uM final concentration against transgenic Leishmania Mexicana promastigotes LmGT2 that are glucose transport deficient and complemented with the L. Mexicana glucose transporter 2. Activity is measured by DNA content using SYBR green in vitro. The class given is functional.
What is called inhibition is the relative decrease from the control value, in per cent. Consider `O=C(NC1CCN(Cc2ccccc2)CC1)c1cccc(-c2cc3cc(Cl)c(Cl)cc3[nH]2)c1`, for which the inhibition is -0.91%. The value for `COc1ccc2nccc([C@@H](O)CN3CCC(NC(=O)Cc4cc5ccccc5s4)CC3)c2c1` was 1.96%; that for `Fc1ccc(C=NN=c2cc[nH]c3ccccc23)cc1` was 8.73%; that for `O=C(NCC1CCC(C(=O)NCc2cccc(C(F)(F)F)c2)CC1)c1ccc(O)c(-c2ccc(Cl)c(Cl)c2)c1` (centres undefined) was 2.98%. The value for `COc1ccc(N2CCN(CCCCNC(=O)c3ccc(NC(=O)c4ccc(C(F)(F)F)cc4)cc3)CC2)c(OC)c1` was 9.19%; that for `Cc1c(Cl)cccc1S(=O)(=O)Nc1cccc(CCN2CCC(N3CCCCC3)CC2)c1` was 2.25%.

Consider `COC(=O)c1cccc(CNCc2ccc(-c3cccc(-c4nc5cccc(C)c5[nH]4)c3)cc2)c1`, for which the inhibition was -2.21%. For the molecule `O[C@@H](c1cc(C(F)(F)F)nc2c(C(F)(F)F)cccc12)[C@H]1CCCCN1`, the inhibition is 7.19% and 1.05%.

Regarding `O=C(Cc1ccccc1)NC(CCN1CCC(N(C2CC2)S(=O)(=O)c2cccc(C(F)(F)F)c2)CC1)c1ccc(Cl)c(Cl)c1` (centres undefined), the inhibition came to 3.73%.

On to `CCNc1cc(C)nc(Nc2ccc(NC(=O)c3c(F)cccc3Cl)cc2)n1`, for which the inhibition is 2.56%. With `Cc1cc(O)c(CNC2CCCCC2)cc1C` the figure was 2.92%; with `CN(C)Cc1cccc(-c2ccc3ccnc(N)c3c2)c1`, 1.17%. With `O=C(N[C@H]1CCN(CCc2ccc(O[C@H]3CCNC3)cc2)C1)c1ccc(Cl)c(Cl)c1` the figure was 14.5%; with `CCOC(=O)NCCSC(C)(C)[C@H](NC(=O)[C@H](Cc1cc2ccccc2s1)[C@H](CC)N(O)C=O)C(=O)Nc1nccs1`, -0.04%; with `c1nc2nc3c(c(Nc4ccc5c(c4)CCC5)n2n1)CCC3`, 1.24%. With `COc1ccc(O)c(C(=O)c2cc(C#N)c(=O)n(-c3ccc(Oc4ccccc4)cc3)c2)c1` the figure was 9.41%. On to `CCCNCc1ccc(-c2ccc(CN(CCOC)C(=O)c3cnc(C)cn3)cc2)nc1`, for which the inhibition is 0.24%.

As to `Fc1ccc2[nH]c(-c3ccc(-c4ccc(CN5CCN(c6cnccn6)CC5)cc4)s3)nc2c1`, the inhibition is 0.86%. With `Cc1ccc(C2CC(c3cccs3)=NN2C(=O)c2ccc(Br)o2)cc1` (centres undefined) the figure was 2.89%. With `CCN(CC)/C(=N/C(=N)NCc1ccc(Cl)cc1)NCCCCCCN/C(=N\C(=N)NCc1ccc(Cl)cc1)N(CC)CC` the figure was 8.12%. With `CCN(CC)C(=O)c1cnc(-c2ccccc2)nc1Oc1cccc(Cl)c1` the figure was 3%; with `CC(C)(C)c1ccc(NC(=O)c2cccc(CN3CCCN(Cc4cccc(Cl)c4)CC3)c2)cc1`, 2.14%; with `CCOc1cc(C(=O)NCCN(C(C)C)C(C)C)ccc1-c1nc2cc(Cl)ccc2[nH]1`, 3.92%.

For `CCCCCN1C(=O)C(c2ccccc2)(c2ccccc2)N=C1N`, the inhibition is 4.92%. On to `COc1cc2nc(N3CCN(c4nc(N)c5cc(OC)c(OC)cc5n4)CC3)nc(N)c2cc1OC`, for which the inhibition was 4.05%. With `Nc1nc(N)c2c(CCc3ccc(Cl)c(Cl)c3)cccc2n1` the figure was 8.14%; with `CC(=O)Nc1ccc(OCCN(Cc2ccccc2OC(F)(F)F)c2ccc(C(F)(F)F)c(C#N)c2)c(Cl)c1`, 4.14%. With `O=C(NC1CCCCC1)c1csc(C2CCCN(C(=O)c3ccc(O)c(-c4cccc(C(F)(F)F)c4)c3)C2)n1` (centres undefined) the figure was -0.33%; with `CC(C)CN(c1nc(C(=O)NNC(=O)[C@H](CC2CC2)NC(=O)c2cc3cc(OCCN(C)C)ccc3o2)cs1)C1CC1`, 7.9%. The value for `Cc1cccc2nc(-c3cccc(-c4ccc(NC(=O)NC(C)C)cc4)c3)[nH]c12` was -0.9%; that for `c1cc(CNC2CCCC2)cc(-c2ccc(CNc3ccc4ncccc4c3)cc2)c1` was -2.51%; that for `CCc1c(C)nc(-n2nc(C)cc2NC(=O)CC(c2ccccc2)c2ccccc2)[nH]c1=O` was -4.35%. Regarding `Cc1cccc(C)c1OC(=O)CSc1nnc(-c2ccccc2O)o1`, the inhibition stood at 1.28%. With `CCOc1ccc2nc(C)cc(N/N=C/c3cccc([N+](=O)[O-])c3)c2c1` the figure was -1.04%; with `CCCCCc1cc(OC(C)=O)c2c(c1)OC(C)(C)C=C2C1=CCN(Cc2ccccc2)CC1`, -1.92%. The value for `O=C(Cc1c[nH]cn1)Nc1cccc(-c2ccc(-c3nc4cc(C(F)(F)F)ccc4[nH]3)cc2)c1` was 1.97%. With `CNc1ccc(CNCc2cccc(-c3ccc(-c4nc5cc(C(F)(F)F)ccc5[nH]4)cc3)c2)cc1` the figure was 1.39%; with `CCN(CC)CCN(Cc1ccc(-c2ccc(C(F)(F)F)cc2)cc1)C(=O)c1c[nH]c2ccc(Br)cc12`, 2.1%. Turning to `CCOc1cc(C(=O)NCC2CCN(CC3CCCCC3)CC2)ccc1-c1nc2cc(Cl)ccc2[nH]1`, the inhibition turned out to be 1.19%.

These data come from ChEMBL document CHEMBL3433997, “St. Jude Leishmania screening dataset” (2016).
